Rows were chosen to be rich in hits. Some 3.8% of all compounds tested hit in one or more screens of this group.
TrxR1 substrate = qHTS Assay for Substrates of Mammalian Selenoprotein Thioredoxin Reductase 1 (TrxR1): qHTS. Thioredoxin reductase 1, cytoplasmic (Rattus norvegicus), O89049. purified TrxR1 substrate turnover, NADPH consumption readout. Potency, µM (series often up to 114 µM), inactives show at the highest dose activity change, negative = substrate turnover. hit rate 0.01% among 390,000; further: nearly all actives have a fitted effect of over 50% in size
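Rat TrxR1, dispensed at 90 nM, was prereduced with 400 uM NADPH (final) for 5 min at ~22 deg C, then incubated with compound 15 min before 400 uM selenite. A first-read NADPH fluorescence drop versus no-compound background flagged substrates.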
Sfp inh = qHTS Assay for Inhibitors of Bacillus subtilis Sfp phosphopantetheinyl transferase (PPTase); 4'-phosphopantetheinyl transferase ffp (Bacillus subtilis), Q9F4F7; Biochemical Sfp PPTase activity, qHTS; Potency, µM, for the others: largest response in the series, negative = inhibition, actives largely listed as inhibitors; hit rate 3.5% among 310,000; AID 1490, 2009;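 further: the enzyme is Sfp with the accession as filed and its product quenches rhodamine fluorescence; 0% = enzyme reaction without inhibitor and -100% = no enzyme wells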
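Buffer: 50 mM Hepes-Na pH 7.6, 10 mM MgCl2, 0.01% Nonidet P-40, 0.01% BSA. Enzyme 15 nM, pre-exposed to compound 15 min; substrates then added and fluorescence change tracked over 30 min.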
GCN5L2 inh = qHTS Assay for Inhibitors of GCN5L2. GCN5L2 HAT assay, ThioGlo1 CoA-SH fluorescence. Potency, µM (series often up to 58.9 µM), inactives show at the highest dose activity change, negative = inhibition, most hits filed as inhibitors. AID 504327, 2011. hit rate 0.21% among 390,000. Histone acetyltransferase KAT2A (Homo sapiens), Q92830
Target sequence (Q92830 whole entry, looked up): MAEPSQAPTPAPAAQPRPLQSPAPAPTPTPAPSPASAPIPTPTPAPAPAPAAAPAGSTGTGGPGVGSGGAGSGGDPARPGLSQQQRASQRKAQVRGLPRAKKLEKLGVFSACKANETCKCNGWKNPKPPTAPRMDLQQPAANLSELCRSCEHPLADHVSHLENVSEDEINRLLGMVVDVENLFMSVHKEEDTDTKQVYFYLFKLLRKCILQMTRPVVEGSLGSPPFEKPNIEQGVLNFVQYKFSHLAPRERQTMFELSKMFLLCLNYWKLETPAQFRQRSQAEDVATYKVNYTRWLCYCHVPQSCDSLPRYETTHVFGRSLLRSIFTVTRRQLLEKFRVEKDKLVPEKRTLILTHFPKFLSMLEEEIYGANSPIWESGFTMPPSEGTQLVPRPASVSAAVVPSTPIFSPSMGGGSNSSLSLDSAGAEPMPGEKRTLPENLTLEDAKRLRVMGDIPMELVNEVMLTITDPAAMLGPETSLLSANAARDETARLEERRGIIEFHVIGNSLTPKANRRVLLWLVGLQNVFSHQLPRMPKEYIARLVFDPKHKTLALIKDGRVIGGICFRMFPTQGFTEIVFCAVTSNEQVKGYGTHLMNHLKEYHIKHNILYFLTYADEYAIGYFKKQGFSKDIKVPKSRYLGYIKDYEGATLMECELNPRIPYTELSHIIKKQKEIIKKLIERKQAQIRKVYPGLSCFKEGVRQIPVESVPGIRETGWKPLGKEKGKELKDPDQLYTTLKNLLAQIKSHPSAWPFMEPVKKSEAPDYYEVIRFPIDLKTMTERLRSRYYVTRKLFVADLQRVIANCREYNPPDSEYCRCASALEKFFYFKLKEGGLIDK
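ThioGlo1-coupled HAT assay: 20nM GCN5L2, 70uM acetyl-CoA, 75uM H3(1-25) peptide, pH 7.5. Fluorescence read at 340/540nm at start and after 20 min at room temperature.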
VDR inhibitor = Inhibitors of the vitamin D receptor (VDR): qHTS; VDR-SRC2-3 peptide fluorescence polarization, 2 h; Potency, µM, for the others: max response, negative = inhibition, usual class: inhibitors; hit rate 0.93% among 400,000; AID 504847, 2011
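VDR–SRC2-3 interaction, FP format. Cmpds 23 nl via pintool, brief spin, 2 h ambient incubation.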
rTrxR1 inhibitor = qHTS Assay for Inhibitors of Mammalian Selenoprotein Thioredoxin Reductase 1 (TrxR1): qHTS; Thioredoxin reductase 1, cytoplasmic (Rattus norvegicus), O89049; recombinant rTrxR1, NADPH fluorescence consumption, selenite substrate; Potency, µM (series often up to 114 µM), for inactives: at the highest dose activity change, negative = inhibition, actives largely listed as inhibitors; hit rate 1% among 390,000; AID 588453, 2011; further: nearly all actives have a fitted effect of over 65% in size
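Rat TrxR1 (90 nM in the dispensed reagent) was pre-reduced with 400 uM NADPH for 5 min at room temperature, then incubated with compound for 15 min. After 400 uM selenite was added, NADPH fluorescence (Ex 340/Em 450 nm) was followed for 8 min.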
GLS inh = qHTS for Inhibitors of Glutaminase (GLS). hit rate 0.21% among 410,000. Potency, µM (series often up to 45.5 µM), inactives show top-dose activity change, negative = inhibition, usual class: inhibitors. Glutaminase kidney isoform, mitochondrial (Homo sapiens), O94925. GLS enzymatic activity, qHTS titration
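Glutamate formation by hKGA was monitored fluorometrically using coupled glutamate oxidase, HRP and Amplex Red. Substrate was added as 1 mM L-glutamine solution; incubation was 30 min at RT after an initial read.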
* hit, by the source's call; i = inactive; ? = inconclusive; / = no result shown; ! = a repeat was not active; [ ] = remark or other dose. The call rests on the fitted dose curve; in most records, active means well fitted curve in the direction sought with a large enough effect; inconclusive means small, poorly fitted or top-dose-only effect, or another doubt; inactive means no such curve, though single readings can be large; an effect the other way counts as inactive or inconclusive. Unless noted, on the % scale 0 is the no-effect control and ±100 the full control effect; potency means the concentration at half of the fitted maximal effect.

SMILES | TrxR1 substrate | Sfp inh | GCN5L2 inh | VDR inhibitor | rTrxR1 inhibitor | GLS inh
Oc1ccc(NCc2ccccc2OCc2ccccc2Cl)cc1 | -8.8% | / | -2.6% | ? | 31.6µM* | ?
COc1cccc(C2/C(=C(\O)c3ccc(OC)c(OC)c3)C(=O)C(=O)N2c2cc(C)on2)c1 (configuration not stated) | 6.0%[57.1 µM] | -13.3% | -9.1% | 6.0% | -10.3%[57.1 µM] | 9.2%
Cc1cc(C)n2c(Br)c(CSc3nc4ccccc4o3)nc2n1 | 26.5% | 50.1µM* | -1.2% | -7.3% | 13.1% | -6.5%
Cc1ccccc1Nc1nc(N)nc(COC(=O)c2nn(C)c(=O)c3ccccc23)n1 | / | / | / | / | / | -8.0%
CCOc1cc(/C=N/Nc2nnc(C)n2N)ccc1OC(C)=O | -0.5%[57.1 µM] | ? | -4.0% | -22.1% | 4.7%[57.1 µM] | -25.3%
CC(CC1C(C#N)=C(N)SC(N)=C1C#N)c1ccccc1 (configuration not stated) | 4.8% | 7.94µM* | -4.3% | ? | ? | 1.6%
CC(=O)c1cccc(S(=O)(=O)N2CCn3cccc3C2C)c1 (configuration not stated) | 0.2% | / | -1.9% | -21.6% | -13.9% | 6.1%
O=C(NCCC1=CCCCC1)C1CCN(S(=O)(=O)c2cccc3nonc23)CC1 | -9.4% | 6.1% | -4.2% | 2.0% | 7.3%[57.1 µM] | -3.3%
O=C(/C=C/c1ccccc1[N+](=O)[O-])Oc1ccccc1 | / | -6.2% | -8.9% | / | / | /
CCNC(=S)NN=C1CCC(C(C)(C)C)CC1 (configuration not stated) | -3.0% | 50.1µM* | 0.0% | -15.6% | -14.1% | 2.0%
Cc1ccc(C(=O)/C=C/c2ccc(-c3ccc(C)cc3)o2)cc1 | -8.6% | 8.91µM* | -6.5% | -13.0% | 17.8µM* | -10.4%
COc1ccccc1N1CC(C(=O)Nc2nnc(SCc3ccccn3)s2)CC1=O (configuration not stated) | -9.7% | -13.8% | 19.0% | -0.3% | -14.8% | 5.4%
NS(=O)(=O)c1ccc(CCNc2nc3c(-c4cccc(F)c4)nnn3c3ccc(Cl)cc23)cc1 | 10.0% | / | -9.6% | -8.4% | 10.3% | -10.1%
COc1cc(NC(=O)COc2ccccc2)ccc1NC(=O)c1ccco1 | 0.3%[57.1 µM] | -3.2% | -5.0% | -5.3% | -3.3%[57.1 µM] | 4.2%
CCCC[C@H](CC)CN=C(N)NC(N)=NCCCCCCN=C(N)NC(N)=NC[C@@H](CC)CCCC | / | 8.91µM* | 1.4%[21.4 µM] | 36.3% | / | /
CCOC(=O)c1c(N)sc2c1CCSC2 | -14.5% | -28.7% | -3.7% | -13.5% | 13.0%[57.1 µM] | 17.6%
CC(C)=NOCc1ccc(-c2cn([C@@H]3COC[C@@H]3O)nn2)cc1 | / | 14.1µM* | / | / | / | /
Cc1cccc(N(C)C(=O)Cn2c(=O)oc3cc(S(=O)(=O)N4CCCCC4)ccc32)c1 | -0.4% | / | -3.8% | 6.6% | 19.2% | -6.0%
Cc1ccc(NC(=O)C(c2ccc(Cl)cc2)N2CCCCC2)cc1 (configuration not stated) | 5.0% | 9.6% | 2.24µM* | 10.9% | -0.1% | -1.9%
O=C(Nc1ccc(-c2ccco2)cc1)C1CCCN(Cc2ccc(CO)o2)C1 (configuration not stated) | 2.6% | 44.7µM* | -21.9% | -7.4% | -11.4% | 6.0%
CCCOC(=S)N/C(=N\S(=O)(=O)c1ccccc1)c1ccccc1 | -0.1% | 15.8µM* | -3.3% | -13.9% | -16.9% | -13.6%
O=C(O)c1c(F)c(F)c(F)c(F)c1-c1ccc(Cl)cc1 | 13.7% | 8.7% | -1.3% | 0.8% | 16.6% | -0.7%
CCOc1cc(/C=C(\C#N)C(=O)Nc2ccccn2)ccc1O | -1.0% | 6.4% | -4.5% | -14.1% | 25.1µM* | -1.8%
CN1CCN(C(=O)C(=O)c2cn(CC(=O)N3CCCCCC3)c3ccccc23)CC1 | / | / | / | / | / | -0.5%
CCC(C)NC(=O)c1ccc2nc(Cc3ccccc3)oc2c1 (configuration not stated) | 3.1%[57.1 µM] | / | 1.6% | 9.6% | 14.1%[57.1 µM] | ?
SMILES | TrxR1 substrate | Sfp inh | GCN5L2 inh | VDR inhibitor | rTrxR1 inhibitor | GLS inh
O=C(CNC(=O)c1ccccc1)NCCc1ccc(O)c(O)c1 | / | 50.1µM* | 5.2% | / | / | /
COc1ccc(CNC(=O)CCSc2nc(-c3ccc4c(c3)OCO4)cc(C(F)(F)F)n2)cc1 | 99.3%[57.1 µM] | 79.4µM* | -7.2% | 17.1% | 113.3%[57.1 µM] | 3.3%
Cc1ccc(C(=S)N2CCCCCC2)cc1 | -4.3% | 44.7µM* | -10.6% | ? | 3.5%[57.1 µM] | 5.3%
O=C(CCS(=O)(=O)c1ccc(Br)cc1)Nc1ccc(F)cc1F | -1.2%[57.1 µM] | / | -5.3% | 0.7% | 4.6%[57.1 µM] | -6.6%
Cc1cc(C)nc(SCc2nnc(SCC(=O)Nc3ccc(C)c(C)c3)n2Cc2ccco2)n1 | 2.5%[57.1 µM] | ? | -16.3% | -9.9% | 4.5%[57.1 µM] | 1.0%
O=C(NC1CCC(O)CC1)c1ccc(-c2ccc([N+](=O)[O-])cc2)o1 (configuration not stated) | -1.9% | ? | -3.0% | ? | 3.16µM* | -3.6%
O=C(O)c1ccccc1-c1c2cc(Br)c(=O)c(Br)c-2oc2c(Br)c(O)c(Br)cc12 | / | 79.4µM* | 22.4µM* | 35.5µM* | / | -28.2%
O=C(c1ccccc1)c1ccc(N2CCOCC2)cc1 | -18.9% | / | / | -12.8% | ? | 2.0%
COc1cccc(O)c1O | / | 20µM* | -20.1% | 50.1µM* | / | /
O=C(NCc1ccco1)c1ccc(OC2CCN(Cc3ccccn3)CC2)cc1 | / | / | / | / | / | -2.7%
Cn1c(=O)c(=O)n(C)c2cc(N3CCOCC3)c(NS(=O)(=O)c3ccc([N+](=O)[O-])cc3)cc21 | 4.6%[57.1 µM] | 50.1µM* | -16.9% | -7.2% | 12.7%[57.1 µM] | 39.5%
O=C(CN1N=C(c2ccccc2)CCC1=O)NCc1ccccc1 | 5.0%[57.1 µM] | 19.2% | -1.7% | -3.1% | 21.8%[57.1 µM] | 5.5%
Cc1ccc(S(=O)(=O)N(C)CC(=O)N2CCN(c3ccccn3)CC2)cc1 | 3.1% | 16.3% | 4.1% | -0.3% | -12.0% | 0.9%
CC/C=C\C/C=C\C/C=C\CCCCCCCC(=O)O | 3.2% | 79.4µM*! | 10µM*! | 22.4µM*! | ? | 22.4µM*
CCCOc1ccc(C2C(C(=O)c3ccc(C)o3)=C(O)C(=O)N2CCN2CCOCC2)cc1OC (configuration not stated) | -6.1% | -22.2% | ? | 4.8% | 50.1µM* | -0.6%
COc1ccc(Cl)cc1NC(=S)N(Cc1ccc(C(=O)O)cc1)Cc1ccc(OC)c(OC)c1 | -11.5% | 39.8µM* | -2.2% | -9.5% | -15.8% | 21.0%
